Shown is part of a subset that was picked to be rich in hits.
TbPYK inhibitor: inhibitors of Trypanosoma brucei pyruvate kinase; Q57TT1; TbPYK enzyme, Kinase-Glo Plus ATP luminescence, 45 min; Potency, µM (highest dose often 76.8 µM), for inactives: top-dose activity, negative = inhibition, usual class: inhibitors; hit rate 0.12% among 410,000; AID 624173; active = well fitted curve in the direction sought with a large enough effect; inconclusive = small, poorly fitted or top-dose-only effect, or another doubt; inactive = no such curve, though single readings can be large; an effect the other way counts as inactive or inconclusive; note: potency is the fitted concentration of half-maximal effect; % is set by controls: 0 for no effect and ±100 for the full control effect; nearly all actives have a fitted effect of over 50% in size
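Activity of T. brucei pyruvate kinase was followed by Kinase-Glo Plus luminescence after the enzyme reacted 45 min at room temperature with 130 uM ADP (final) and substrate. Test compounds were added before ADP at multiple concentrations.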
Shiga toxin inh: inhibitors of Shiga toxin in Vero cells. inhibition, % at 38.7 µM. Vero cells, Shiga toxin protein synthesis inhibition reporter. hit rate 9.2% among 290,000; in the data active = inhibition mostly above about 28%, no sharp cut-off; inactive = mostly below about 43%; note: 0% is about no effect
NS1 function inh: blocks influenza NS1 protein function. Potency, µM (highest dose often 46.1 µM), without a hit: at the highest dose activity, positive = more growth. hit rate 0.4% among 270,000; note: potency is the fitted concentration of half-maximal effect; actives are rising curves; nearly all actives have a fitted effect of over 50% in size
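S. cerevisiae expressing influenza A NS1, grown in glucose, washed, then diluted 1:100 into pH 6.0 -URA galactose medium with 23 nl compound. Growth recovery read as OD600; NS1-free strain serves as control.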
LmPK inh: LmPK (Leishmania mexicana) enzyme inhibition | Q27686 | hit rate 0.37% among 290,000 | AID 1721 | purified LmPK, Kinase-Glo ATP luminescence, 1 h | Potency, µM (highest dose often 57.5 µM), for inactives: top-dose activity change, negative = inhibition, most hits filed as inhibitors; active = well fitted curve in the direction sought with a large enough effect; inconclusive = small, poorly fitted or top-dose-only effect, or another doubt; inactive = no such curve, though single readings can be large; an effect the other way counts as inactive or inconclusive; note: potency is the fitted concentration of half-maximal effect; % is set by controls: 0 for no effect and ±100 for the full control effect
Target sequence (Q27686 whole entry, looked up): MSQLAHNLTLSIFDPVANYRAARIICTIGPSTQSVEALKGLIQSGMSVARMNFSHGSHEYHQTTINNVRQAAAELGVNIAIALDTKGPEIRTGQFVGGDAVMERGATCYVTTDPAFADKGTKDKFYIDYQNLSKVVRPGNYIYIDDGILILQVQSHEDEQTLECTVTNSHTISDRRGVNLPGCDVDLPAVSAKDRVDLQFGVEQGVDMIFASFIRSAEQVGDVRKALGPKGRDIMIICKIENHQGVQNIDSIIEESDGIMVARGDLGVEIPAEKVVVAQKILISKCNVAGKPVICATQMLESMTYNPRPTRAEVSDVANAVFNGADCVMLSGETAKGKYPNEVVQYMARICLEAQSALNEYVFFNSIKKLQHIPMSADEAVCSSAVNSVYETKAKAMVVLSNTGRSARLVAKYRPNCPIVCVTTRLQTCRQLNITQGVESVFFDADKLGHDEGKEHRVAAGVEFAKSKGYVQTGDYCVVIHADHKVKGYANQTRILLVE
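qHTS format; LmPK 0.1 nM; substrates PEP 0.5 mM and ADP 0.1 mM. One-hour room-temperature incubation, then coupled luciferase luminescence; 0.5 nM enzyme wells mark activation.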
CHX counter: affects cycloheximide protein synthesis inhibition readout, counter-screen | hit rate 12% among 300,000 | max response, % | cell reporter, cycloheximide protein synthesis inhibition counterscreen; in the data active = max response mostly above about 13%, no sharp cut-off; inactive = mostly below about 14%; note: read at 38.3 µM for the half of the compounds with a filed dose; 0% is about no effect
SARS PLP yeast: blocks SARS-CoV papain-like protease in a yeast assay; S. cerevisiae expressing SARS-CoV PLpro, growth rescue; Potency, µM (titrated, usually from 32.9 µM), without a hit: at the highest dose activity, positive = growth rescue, hits mostly activators; hit rate 0.19% among 330,000; note: potency is the fitted concentration of half-maximal effect; 0% is about no effect; nearly all actives have a fitted effect of over 55% in size
Active calls of the source: *; ? = inconclusive; · = no result shown. Unless noted, calls come from the whole dose curve.

SMILES | TbPYK inhibitor | Shiga toxin inh | NS1 function inh | LmPK inh | CHX counter | SARS PLP yeast
COc1ccc(CCNC(=O)CN2c3cccc4cccc(c34)S2(=O)=O)cc1OC | 0.9% | -1.7 | 20.8% | 1.4% | 3.4 | 4.1%
COc1ccc(C(=O)NCC(=O)c2ccccc2)cc1 | -8.2% | · | -10.8% | 0.2% | 36.4* | 2.4%
COc1ccc(NC(=O)Cc2nnc(SCC(=O)Nc3nccs3)n2C)cc1 | 1.4% | -2.3 | 1.4% | -3.6% | -2.2 | -5.9%
O=C(NCc1ccc(Cl)cc1)c1cnn2ccccc12 | 7.2% | 79.8* | -56.7% | 7.5% | 56.5* | -7.9%
CCN(CC)S(=O)(=O)c1ccc(Cl)c(NC(=O)COC(=O)c2nc3nc(C)cc(C)n3n2)c1 | 1.1% | · | · | · | · | 3.0%
O=C(C(c1ccccc1)C(O)c1ccccc1)N1CCOCC1 (stereo unspecified) | -13.5% | · | · | · | · | ·
Cc1ccc(C)c(NC(=O)c2ccccc2O)c1 | ? | 54.0 | -210.4% | -1.7% | 22.4* | -28.7%
CCn1cc2c(n1)-c1c(oc(C(=O)Nc3ccc(Br)cc3F)c1C)CC2 | -4.5% | · | · | · | · | ·
COc1ccc(C(=O)NCCCOC(=O)c2ccc(OC)cc2)cc1 | 2.2% | -9.2 | -4.3% | -7.0% | -3.3 | ?
COc1ccc(CN(C(=O)c2cc3ccccc3oc2=O)C2CCCC2)cc1 | 3.5% | 11.6 | -9.6% | 5.2% | -1.2 | -19.8%
COc1ccc(-c2nc3scc(CCNS(=O)(=O)c4ccc5c(c4)OCCO5)n3n2)cc1OC | 0.3% | · | · | · | · | ·
CC(C)C(=O)Nc1cccc(-c2cn3ccsc3n2)c1 | -18.7% | 14.6 | -3.2% | -7.0% | 14.9 | 0.0%
CCCc1[nH]n(-c2nc3ccccc3s2)c(=O)c1C=NCC1CCCO1 (stereo unspecified) | 2.9% | 6.6 | -32.8% | 3.1% | 24.4* | 4.0%
CCOc1ccc(/C=C2\CCC(C3CCCC3)C2=O)cc1 (stereo unspecified) | -9.5% | 21.4 | 1.9% | -10.4% | 22.2* | 1.5%
CCc1nnc(NC(=O)c2cc3c(s2)CCCCC3)s1 | 0.1% | · | -0.6% | · | · | ·
COc1cccc(NC(=O)c2ccc(-n3cccn3)nc2)c1 | -3.9% | 26.0* | -17.1% | -2.7% | 40.2* | -7.7%
CCCCCCCC/C=C\CCCCCCCC(=O)N[C@H](CO)Cc1ccc(O)cc1 | · | -1.8 | · | · | 7.4 | ·
COC(=O)c1ccc(Nc2nnc(-c3ccc(C)c(S(=O)(=O)N4CCN(C)CC4)c3)c3ccccc23)cc1 | -5.8% | · | · | · | · | ·
COc1ccc(-c2cc(C(F)(F)F)n3ncc(C(=O)O)c3n2)cc1OC | 5.2% | -17.4 | 9.6% | 0.0% | 24.7* | 0.6%
O=C(COc1ccccc1)N/N=C/c1cc2c(cc1[N+](=O)[O-])OCO2 | 1.8% | 86.4 | 2.2% | -1.1% | 23.2* | -19.0%
O=C(CC12CCC(CC1)C2)NCc1ccc2c(c1)OCO2 | -0.6% | 43.9* | -0.3% | -5.9% | 25.6* | -3.8%
CCc1ccccc1Nc1cc(C(=O)NCCCN(C)C2CCCCC2)c2ccccc2n1 | -0.3% | · | · | · | · | ·
Cc1cccc(N/C(=N/S(=O)(=O)c2ccccc2)c2ccccc2)n1 | -1.1% | 50.3 | -0.7% | 1.4% | 15.0* | -2.7%
Cc1cccc(C(=O)Nc2ccccc2C(=O)OCC(=O)Nc2ccc(C#N)cc2)c1 | 1.8% | 54.5* | 5.6% | 1.5% | 46.2* | 2.6%
Cc1cccc(/C(N)=N/OC(=O)CCCc2ccccc2)c1 | -2.5% | 66.1* | -18.1% | -12.4% | 56.9* | 0.1%
SMILES | TbPYK inhibitor | Shiga toxin inh | NS1 function inh | LmPK inh | CHX counter | SARS PLP yeast
O=C(NC(=S)NCC1CCCO1)c1ccccc1Br (stereo unspecified) | -4.3% | 8.7 | 7.1% | 0.3% | 15.5 | 7.8%
O=C1C(=Cc2ccc(F)cc2)Cc2ccccc21 | -9.1% | · | · | · | · | ·
CCCCC(=O)NC(c1cccc([N+](=O)[O-])c1)c1c(OC(C)=O)ccc2ccccc12 (stereo unspecified) | 7.4% | 5.3 | 1.9% | 4.9% | 16.9* | -8.6%
Cc1cc(C(=O)NNC(=O)c2ccc(F)cc2)c(C)s1 | -7.0% | · | · | · | · | 1.5%
CC1CCN(C(=O)c2cc3c(=O)n4ccccc4nc3s2)CC1 | 0.3% | 83.4* | -15.1% | -5.2% | 26.2 | -1.0%
COc1ccc(-n2c(SCC(=O)NC3CC3)nc3ccccc3c2=O)cc1OC | -9.2% | · | · | · | · | 0.1%
CCCc1ccc(OCc2nc(-c3ccc(NC(=O)c4cccs4)cc3)no2)cc1 | 1.4% | 176.2* | -3.8% | -11.8% | 80.3* | -7.5%
O=Cc1c(N2CCSCC2)nc2ccccn2c1=O | 0.6% | 1.2 | 5.4% | -2.7% | 1.0 | -0.2%
COC(=O)c1nn(-c2ccc(-c3ccccc3)cc2)cc1O | -16.8% | 22.3 | -23.1% | 15.8µM* | 29.4* | -10.8%
COc1ccc2cc(-c3nc4ccccc4n3C)c(=O)oc2c1 | -11.0% | 67.4* | 13.0% | 13.1% | 40.8* | -4.9%
S=C(NCCNCc1ccccc1)NC1CCCCC1 | · | -5.2 | · | 3.7% | -2.6 | 11.1%
Cc1ccc(NP(=O)(Nc2ccc(C)cc2)Oc2ccccc2)cc1 | 2.4% | 20.2 | · | 0.3% | 23.7* | -4.8%
CCCCn1c(=N)n(CCOc2ccccc2OC)c2ccccc21 | 5.3% | · | · | · | · | ·
Cc1ccc(/C(C#N)=C\c2ccc(N3CCOCC3)o2)cc1 | ? | 132.7* | 4.2% | 5.1% | 88.4* | -34.8%
Cc1nc(N)nc(Nc2ccc(C#N)cc2)c1Br | -0.1% | 19.7 | -2.7% | -2.4% | -2.3 | -1.1%
COc1ccc(NC(=O)c2nc3nccc(C)n3n2)cn1 | -8.1% | 44.3* | 5.9% | -21.6% | 32.6* | 2.0%
CCCCn1cc(S(=O)(=O)c2cccc(C)c2)c(=O)c2cc(F)c(N3CCOCC3)cc21 | 4.0% | · | · | · | · | ·
O=C(COc1ccccc1)Nc1ccc2oc(=O)ccc2c1 | -4.6% | 51.9* | -10.3% | 3.6% | 23.0* | -1.2%
COc1ccc(OC2CCN(S(=O)(=O)c3cccc(F)c3)CC2)cc1 | -8.0% | 81.2* | 1.1% | 3.2% | 36.5* | -3.6%
Clc1cccc(Cl)c1CSc1cc2c(nn1)-c1ccccc1CC2 | -5.8% | -25.8 | 4.2% | 1.5% | -1.6 | -1.6%
CC(=O)NC(CC(=O)Nc1ccc2c(c1)OCCO2)c1ccccc1 (stereo unspecified) | -8.2% | 52.0 | -7.6% | 0.8% | 20.2* | -1.2%
O=C(Nn1cnc2ccccc2c1=O)c1cccc(Cl)c1 | 8.0% | 32.5 | · | -6.0% | 43.6* | 0.1%
COc1ccc(C(=O)OCC(=O)N2CCN(C(=O)c3ccco3)CC2)cc1OC | 0.1% | · | · | · | · | -1.8%
COc1ccc(-n2nc(C(=O)NCC(=O)N3CCC(C)CC3)c3ccccc3c2=O)c(OC)c1 | 0.0% | 40.1 | 6.0% | 1.0% | 16.4* | 1.5%
CC(C)NC(=O)c1cc(-c2ccco2)on1 | -19.3% | 105.7* | -12.7% | -6.2% | 32.4* | -3.7%
Cc1ccc(S(=O)(=O)N2CCCc3cc(NC(=O)c4ccccc4Cl)ccc32)cc1 | 1.6% | · | · | · | · | ·
Cc1csc2nc(CN3CCN(CC(=O)N(C)C)CC3)cc(=O)n12 | -1.0% | -8.5 | -1.3% | 2.0% | -0.9 | 2.0%
CC1CN(S(=O)(=O)c2cccc(-c3cn4cccnc4n3)c2)CC(C)O1 (stereo unspecified) | · | -13.0 | ? | 2.2% | 7.5 | 0.4%
